Bioassay records as filed in PubChem.
mHTT-CaM PPI inh = mutant huntingtin-calmodulin interaction inhibitors – biochemical, AlphaScreen, primary screen; P42858; AlphaScreen His-mHTT/GST-CaM binding, luminescence; inhibition, % at 15 µM; 190,000 compounds, 3.6% hits;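 further: 0% = both proteins with DMSO and 100% = one protein alone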
Target sequence (P42858 whole entry, looked up, stated change not applied): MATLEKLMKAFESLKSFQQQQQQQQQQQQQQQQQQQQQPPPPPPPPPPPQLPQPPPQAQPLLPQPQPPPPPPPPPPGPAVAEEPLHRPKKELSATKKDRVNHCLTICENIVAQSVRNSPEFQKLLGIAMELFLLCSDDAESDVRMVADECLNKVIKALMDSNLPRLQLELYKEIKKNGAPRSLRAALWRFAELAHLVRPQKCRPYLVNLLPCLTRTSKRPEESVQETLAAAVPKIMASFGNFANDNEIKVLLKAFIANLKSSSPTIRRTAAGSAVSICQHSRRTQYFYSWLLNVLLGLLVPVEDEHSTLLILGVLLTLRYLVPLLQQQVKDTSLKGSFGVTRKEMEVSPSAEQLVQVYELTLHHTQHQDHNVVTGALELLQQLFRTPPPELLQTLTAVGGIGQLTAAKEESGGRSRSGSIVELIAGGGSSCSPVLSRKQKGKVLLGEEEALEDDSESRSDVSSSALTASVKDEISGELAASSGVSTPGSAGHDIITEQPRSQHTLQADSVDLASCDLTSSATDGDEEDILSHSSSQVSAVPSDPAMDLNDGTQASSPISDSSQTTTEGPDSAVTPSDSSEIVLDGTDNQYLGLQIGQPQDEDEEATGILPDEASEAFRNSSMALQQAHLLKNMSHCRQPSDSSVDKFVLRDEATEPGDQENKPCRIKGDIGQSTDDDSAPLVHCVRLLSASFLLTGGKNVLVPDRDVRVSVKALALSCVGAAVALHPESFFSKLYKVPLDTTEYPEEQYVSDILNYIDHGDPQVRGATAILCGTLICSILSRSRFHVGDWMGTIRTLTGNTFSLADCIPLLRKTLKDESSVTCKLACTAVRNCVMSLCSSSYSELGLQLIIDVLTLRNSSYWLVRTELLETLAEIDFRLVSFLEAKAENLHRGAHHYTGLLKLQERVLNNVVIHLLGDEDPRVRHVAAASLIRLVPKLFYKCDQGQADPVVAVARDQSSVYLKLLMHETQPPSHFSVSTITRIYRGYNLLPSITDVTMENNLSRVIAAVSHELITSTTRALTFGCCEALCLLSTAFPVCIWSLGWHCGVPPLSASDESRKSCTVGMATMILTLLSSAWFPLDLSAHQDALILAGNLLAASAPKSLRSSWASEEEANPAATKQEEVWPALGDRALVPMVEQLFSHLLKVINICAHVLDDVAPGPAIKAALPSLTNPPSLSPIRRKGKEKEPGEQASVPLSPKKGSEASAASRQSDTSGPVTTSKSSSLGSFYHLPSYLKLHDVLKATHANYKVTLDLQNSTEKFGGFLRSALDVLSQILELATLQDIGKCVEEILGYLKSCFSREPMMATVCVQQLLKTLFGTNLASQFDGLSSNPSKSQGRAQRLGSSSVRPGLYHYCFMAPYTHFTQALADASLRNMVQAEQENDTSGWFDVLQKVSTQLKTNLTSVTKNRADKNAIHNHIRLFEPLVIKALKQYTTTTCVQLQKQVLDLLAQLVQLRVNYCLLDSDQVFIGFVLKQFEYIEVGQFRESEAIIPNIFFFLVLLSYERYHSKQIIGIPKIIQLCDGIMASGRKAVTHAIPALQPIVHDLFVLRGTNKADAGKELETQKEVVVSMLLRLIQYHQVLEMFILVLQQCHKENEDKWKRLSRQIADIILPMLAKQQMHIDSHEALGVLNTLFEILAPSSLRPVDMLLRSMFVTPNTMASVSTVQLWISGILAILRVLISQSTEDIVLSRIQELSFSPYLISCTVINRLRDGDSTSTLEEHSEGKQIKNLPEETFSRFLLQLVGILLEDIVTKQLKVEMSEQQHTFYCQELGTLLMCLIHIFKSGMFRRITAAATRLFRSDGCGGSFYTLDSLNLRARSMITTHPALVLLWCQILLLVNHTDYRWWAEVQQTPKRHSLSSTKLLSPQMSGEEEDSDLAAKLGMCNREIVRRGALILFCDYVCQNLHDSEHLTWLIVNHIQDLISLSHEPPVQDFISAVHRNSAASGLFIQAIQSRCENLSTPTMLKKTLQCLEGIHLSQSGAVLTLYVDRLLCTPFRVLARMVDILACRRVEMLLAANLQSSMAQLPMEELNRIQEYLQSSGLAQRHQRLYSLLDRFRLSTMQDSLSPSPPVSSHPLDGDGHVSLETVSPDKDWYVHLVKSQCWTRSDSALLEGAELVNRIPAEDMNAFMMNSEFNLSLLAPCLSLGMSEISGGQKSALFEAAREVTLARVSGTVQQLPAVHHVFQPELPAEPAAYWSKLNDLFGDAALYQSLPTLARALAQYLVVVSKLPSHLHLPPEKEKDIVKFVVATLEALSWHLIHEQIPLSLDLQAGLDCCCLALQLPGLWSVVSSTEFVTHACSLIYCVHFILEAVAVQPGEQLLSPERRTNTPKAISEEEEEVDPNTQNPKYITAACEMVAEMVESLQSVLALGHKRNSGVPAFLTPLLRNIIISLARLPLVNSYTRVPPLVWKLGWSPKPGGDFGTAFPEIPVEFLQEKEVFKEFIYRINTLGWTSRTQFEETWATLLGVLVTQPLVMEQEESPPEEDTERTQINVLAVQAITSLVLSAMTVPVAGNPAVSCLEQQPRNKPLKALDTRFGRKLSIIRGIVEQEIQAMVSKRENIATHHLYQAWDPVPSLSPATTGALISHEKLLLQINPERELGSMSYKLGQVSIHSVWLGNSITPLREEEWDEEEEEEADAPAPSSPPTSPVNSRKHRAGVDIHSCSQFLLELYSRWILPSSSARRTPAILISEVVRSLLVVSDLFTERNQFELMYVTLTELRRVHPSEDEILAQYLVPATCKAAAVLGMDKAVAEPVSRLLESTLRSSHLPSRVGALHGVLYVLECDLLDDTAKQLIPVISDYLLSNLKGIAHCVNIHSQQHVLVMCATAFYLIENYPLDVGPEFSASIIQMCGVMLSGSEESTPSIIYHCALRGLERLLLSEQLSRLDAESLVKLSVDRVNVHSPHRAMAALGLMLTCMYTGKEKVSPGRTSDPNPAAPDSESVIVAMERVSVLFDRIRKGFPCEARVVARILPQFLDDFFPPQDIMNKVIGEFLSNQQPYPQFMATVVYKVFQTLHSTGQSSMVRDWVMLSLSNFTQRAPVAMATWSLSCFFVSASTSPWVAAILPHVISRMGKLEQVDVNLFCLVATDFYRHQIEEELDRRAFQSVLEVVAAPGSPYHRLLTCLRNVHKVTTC
Pf apPOL inh = Pf-apPOL inhibitors, biochemical, fluorescence; 210,000 compounds, 0.25% hits; AID 1794808, 2022; Plasmodium falciparum apicoplast DNA polymerase (apPOL); Recombinant Pf-apPOL, molecular beacon fluorescence, 1.5 h; inhibition, % at 10 µM
* hit, by the source's call; . = no result given; ! = not active in a repeat. Sampled rows, rich in hits. Any-hit rate of the full collection: about 3.6%. No stated cut-off is given here; in the data, active means inhibition above about 50%; inactive means the rest.

SMILES | mHTT-CaM PPI inh | Pf apPOL inh
Cc1cc(NC(=O)c2ccc(S(=O)(=O)N(C)C)o2)no1 | -14.0 | -0.5
COc1ccc(Cl)cc1N1C(=O)CSC1c1ccccn1 (stereo not drawn) | -2.0 | -1.7
Brc1ccc(C=Nc2c(-c3ccco3)nc3ccccn23)cc1 | 33.0 | -1.2
COc1cc2c(cc1O)CC[C@@H]1[C@@H]2CC[C@]2(C)[C@@H](O)CC[C@@H]12 | . | -3.4
Cc1ccc(C(=O)N2CCN(c3nc(CN4CCOCC4)cs3)CC2)cc1C | 9.4 | 2.7
CC(C)(C)N=C1Nc2ccccc2NC12CCCN(C(=O)Cc1ccccc1F)C2 (stereo not drawn) | 65.2* | -1.8
Oc1ccc(Cl)cc1C1=NNC(c2cccs2)C1 (stereo not drawn) | 51.7* | -1.2
Cc1cc2c(cc1C)N[C@]1(C[C@H]3CCCC(=O)N4CC[C@@H](C1)[C@@H]34)C(=Nc1ccccc1C)N2 | 22.0 | -1.2
O=C(Nc1ccccc1F)c1cnc(-c2ccc(F)cc2)nc1-c1ccncc1 | 30.4 | 86.0*
O=C(CSc1ccccc1)N1CCOCC1 | -1.6 | -9.4
Cc1cccc(-c2ccc(C(=O)Nc3cccc(F)c3)cn2)c1 | -7.3 | -1.5
C=CCNC(=O)c1nnc(N2CCCC2)c2ccccc12 | 8.5 | -24.0
COc1ccc(C2=NN(C(=O)CN(C)C(C)=O)C(c3ccc(C)cc3)C2)cc1 (stereo not drawn) | 23.0 | -8.2
CN(C)C(=O)c1csc(N2CCN(c3cccc(Cl)c3)CC2)n1 | 52.9* | -3.8
Cc1[nH]c2ccccc2c1C(C[N+](=O)[O-])c1ccco1 (stereo not drawn) | 37.0 | -4.0
COc1ccc(CC(=O)N2CC3CC2CC3NS(=O)(=O)c2ccccc2)cc1 (stereo not drawn) | 7.5 | 0.1
COc1cc(OC)c2c(-c3ccccc3)cc(=O)oc2c1C(CCN1CCOCC1)c1ccc2c(c1)OCO2 (stereo not drawn) | 84.2* | -4.7
COCCNC(=O)c1c(C)noc1-c1cccnc1 | -7.9 | -1.4
O=C(O)C1CC=CCC1C(=O)Nc1nc(-c2ccc(Cl)c(Cl)c2)cs1 (stereo not drawn) | 17.8 | -4.0
Cc1cc(F)c(F)cc1C(=O)n1nnc2ccccc21 | 4.0 | 2.3
COc1ccc(OC)c(NC(=O)c2c(N)sc3c2CCCCC3)c1 | 64.5* | -4.1
CCCCC[C@H]1CN(CCCC)C(=O)[C@@H]1CC(=O)NCc1ccccc1 | 11.6 | -9.6
O=C(CSc1nnc(-c2ccco2)c(-c2ccco2)n1)Nc1nc2ccccc2s1 | 47.0 | -9.5
COc1ccccc1N=Cc1ccc(O)c2c1OC(N)=C(C#N)C2c1cccc([N+](=O)[O-])c1 (stereo not drawn) | 77.0* | -8.4
COc1ccccc1N(C)c1cc2c(c3c1ccn3C)C1CCC2O1 (stereo not drawn) | 67.2* | -2.5
SMILES | mHTT-CaM PPI inh | Pf apPOL inh
CCCn1cc2c3c(cccc31)CN(C(=O)Nc1ccccc1)CC2 | -10.1 | -4.7
CNC(=O)c1cc(C)nc2ccc(F)cc12 | 14.1 | -2.2
CCOc1ccc(N=c2scc(-c3ccc(Cl)s3)n2CCCO)cc1 | 35.0 | -1.8
O=[N+]([O-])C1=Cc2ccccc2OC1c1ccccc1 (stereo not drawn) | 36.3 | .
O=C(Cc1ccc(NC(=O)c2cccc(Cl)c2)cc1)NCC(F)(F)F | -3.6 | 0.7
COc1cc(OC)cc(C(=O)n2nnc3ccccc32)c1 | 1.0 | -2.3
O=C(CCCOc1ccccc1)N1CCN(Cc2ccccc2)CC1 | 8.3 | -1.4
Cc1c(N=Cc2cc([N+](=O)[O-])c(Cl)cc2Cl)c(=O)n(-c2ccccc2)n1C | 0.0 | -1.0
Cc1sc2ccn(CC(C)C)c(=O)c2c1C(=O)N1CCCC(C)C1 (stereo not drawn) | 9.8 | 2.6
Brc1ccc(CNc2ccc3c(c2)ncn3-c2ccccc2)cc1 | 95.0* | 24.1
Cc1ccc(CNC(=O)c2c[nH]n3c(=O)c(Cc4ccc(Cl)cc4)c(C)nc23)cc1 | 96.0* | -4.0
Cc1ccc(NC(=O)CN2CCc3ccccc3C2C(=O)N2CCCC2)cc1Cl (stereo not drawn) | 64.1* | -4.3
COc1ccc(NC(=O)C[C@H]2C(=O)N(c3ccccc3)C[C@@H]2Cc2ccccc2)cc1 | 18.2 | -6.9
COc1ccc(C=C2Oc3cc(C)c(CN4CCOCC4)c(O)c3C2=O)cc1 | 0.7 | 3.5
CC1(C(=O)NCc2ccccc2)Oc2cccnc2NC1=O (stereo not drawn) | -7.0 | -2.5
O=C1[C@H](Cc2ccccc2)NC/C=C\C[C@@H](c2ccco2)N1Cc1ccccc1 | 43.1 | -2.4
CCNC(=O)c1csc(COc2cccc(F)c2)n1 | -0.3 | -7.6
COCCn1cc2c3c(cccc31)CN(C(=O)c1ccc(F)c(Cl)c1)CC2 | 28.9 | -4.7
CC(C)Oc1ccc(CN2CCc3nc(Nc4ccc5c(c4)OCO5)ncc3C2)cc1 | 80.0* | 1.6
CC(=O)Nc1nonc1-c1nc2ccccc2n1Cc1ccc(Cl)cc1F | -1.0 | 2.4
CC(=O)Nc1ccc(-c2noc(C3CCCN(C(=O)c4cc5ccccc5[nH]4)C3)n2)cc1 (stereo not drawn) | -4.2 | -1.8
